Out of some 48,000 compounds screened, about 13,000 (27%) showed an effect of 50% or more. This is one part of the list.

This test deals with Wolbachia pipientis. As to the kind of experiment: Anti-Wolbachia Cell-Based Screen. Format: functional. Details: scale not given: in the data most compounds retested in dose-response had high values. The note with it: 5 µM.
In the case of `CC(C)=CCN1CCOC(Cn2nc(C)cc2C)C1` (centres undefined), the “Percent Effect” value was -20.01%.
For `O=C(c1cncc(N2CCCC3(CCNCC3)CC2)n1)N1CCCCC1`, the “Percent Effect” value was 3.422%.
In the case of `CC1(C(=O)NCc2cccnc2Oc2ccc(F)c(F)c2)CCCNC1` (centres undefined), the “Percent Effect” value is -1.745%.
For `Cc1cc(C2CCCN2C(=O)NCc2cccnc2N(C)C)on1` (centres undefined), the “Percent Effect” value is reported as -7.167%.
Turning to `Cc1ccccc1C(=O)N1CCOC(c2ncc(CN(C)C)[nH]2)C1` (centres undefined), the “Percent Effect” value came to 53.49%.
On to `CN(CCn1ccc2ccccc21)C(=O)CS(C)(=O)=O`, for which the “Percent Effect” value was -3.366%.
In the case of `COc1cccc(CNC(=O)CN2CCCCC2Cn2cccn2)c1` (centres undefined) it was 0.3805%; in that of `CCC[C@H]1CN(CCS(C)(=O)=O)C[C@@H]1NC(=O)c1ccccc1F`, -18.99%.
Under `CN1CCC(N[C@@H]2CO[C@H](CNC(=O)Nc3ccccc3)[C@H]2O)CC1` stands -15.1%; under `O=C(NCC1CCC2(CC1)OCCO2)c1cccc(-n2cccn2)c1`, 116.2%; under `CC(C)CN(Cc1ccccn1)Cc1ccccc1OCC(=O)O`, 7.517%.
Under `CC(C)c1nc(CN2CCCN(c3nccs3)CC2)no1` stands 89.07%.
As to `O=C(NCCC(O)c1cccs1)c1ccc(Br)o1` (centres undefined), the “Percent Effect” value is reported as -2.242%.
As to `CN1CCCC1CNC(=O)c1nnn(-c2ccc(F)cc2)c1C1CC1` (centres undefined), the “Percent Effect” value was -4.807%.
Under `CC(C)C(NC(=O)c1ccccc1F)C(=O)Nc1cnn(C)c1` (centres undefined) stands 10.34%; under `Cc1nc(CN2CCCC(Cn3cc(CCO)nn3)C2)c2ccccn12` (centres undefined), -4.112%; under `CCc1nccn1C1CCCN(C(=O)Cc2cn3ccccc3n2)C1` (centres undefined), 11.58%.
For `O=C(CC1CC1)N[C@@H]1CN(C(=O)c2ccoc2)C[C@@H]2CCCO[C@@H]21`, the “Percent Effect” value is 95.5%.
Under `O=C1Nc2ccccc2/C1=C1\CCCN1` stands 133.6%; under `CCn1nccc1CNC(=O)NC1CCCCC1`, 13.66%.
Under `CCc1ncc2c(n1)CN(C(=O)c1c(C)[nH]c(C(C)=O)c1C)C2` stands 1.251%.
In the case of `COc1nn(C)cc1C(=O)N1CCC(c2nnc(C(C)C)o2)CC1` it was 80.59%; in that of `Cc1cnn(CC(=O)N2CCCN(Cc3cnn(C(C)C)c3)CC2)c1`, 117.3%; in that of `CCNC(=O)NC(=O)CSC(C)c1ccccc1F` (centres undefined), -4.407%.
`CN(C)CCCNCC1CCOC(C)(C)C1` (centres undefined): the “Percent Effect” value is 84.35%.
Take `O=C(Nc1cnc(N2CCOCC2)nc1)c1ccc(C(F)(F)F)cc1`: the “Percent Effect” value is -14.92%.
For `CN1CCC(NC(=O)Nc2ccc(Br)c(F)c2)C1=O` (centres undefined), the “Percent Effect” value was 3.385%.
Under `Cc1nonc1CN(C)Cc1nc(-c2ccccc2Cl)oc1C` stands -14.91%; under `CCCS(=O)(=O)N(C)C(=O)CCc1ccccc1`, -9.766%; under `COC(=O)[C@@H](NC(=O)Nc1ccc(C(C)=O)cc1)C(C)C`, 115.5%.
Under `O=C(CCC(=O)N1CCCC1c1cccs1)N1CCc2sccc2C1` (centres undefined) stands 12.25%.
In the case of `COc1ccccc1S(=O)(=O)CCOC(C)C` it was 8.609%; in that of `C=Cn1ncc(CN2C[C@@H]3CCCN3C[C@H]2Cc2ccccc2)c1C`, 116.6%.
Consider `CCc1nc(CN2CCCN(C(=O)c3occc3C)CC2)cs1`, for which the “Percent Effect” value stood at 10.15%.
Consider `Cc1cc(C(C)NC(=O)c2c[nH]c(=O)c(Cl)c2)c(C)o1` (centres undefined), for which the “Percent Effect” value stood at -8.782%.
As for `CCc1nccn1-c1cccc(C2CCCN(C3CCCCC3)C2)n1` (centres undefined), the “Percent Effect” value worked out at 96.78%.
As for `CCn1c(=O)c2sccc2n(CC(=O)Nc2cccc(Cl)c2)c1=O`, the “Percent Effect” value is 148.7%.
In the case of `CC(C)(C)c1nc2cc(NC(=O)Cn3ccc(=O)[nH]c3=O)ccc2o1` it was -2.056%.
Take `Cc1nc(CN2CCCCC2CCc2cccs2)co1` (centres undefined): the “Percent Effect” value stood at 96.55%.
Under `O=C(NCC1(O)CCOCC1)c1ccn(-c2ccccc2F)n1` stands -4.813%; under `CC(C)n1ccnc1CN1CCCN(C(=O)c2cc(Cl)c[nH]2)CC1`, 1.928%; under `Cc1oc(-c2cccc(F)c2)nc1CN1CCOCS1(=O)=O`, -0.8413%.
Take `COCCCC(=O)N(CCC(=O)O)Cc1ccc(F)c(F)c1`: the “Percent Effect” value worked out at 97.51%.
Take `COCC1c2nnn(C)c2CCN1C(=O)Cc1ccccn1` (centres undefined): the “Percent Effect” value is reported as 111.4%.
For the compound `COC(=O)CNC(=O)N1CCN(c2nc3ccccc3n2C)CC1`, the “Percent Effect” value stood at 124.8%.
In the case of `CCN(CC)c1ncc(Cl)c(C(=O)NC2CCC(O)CC2)n1` (centres undefined) it was -11%; in that of `COc1cc(Cl)ccc1CNC(=O)N(C)C(C)CS(C)(=O)=O` (centres undefined), 2.125%; in that of `c1cnn(-c2ccc(CN3CCOC(Cn4cncn4)C3)cc2)c1` (centres undefined), -5.555%.
Under `Cc1cnc2n(c1=O)CC(C(=O)Nc1cccc3cccnc13)CS2` (centres undefined) stands 0.1912%; under `CC(C)(C)CN1CCCC(c2nccnc2Nc2cnccn2)C1` (centres undefined), 141%; under `CC(O)CN1CCN(C(=O)c2ccc(CN(C)C)cc2)CC1` (centres undefined), 105.8%.
In the case of `CCN1C[C@@H]2CN(C(=O)c3ccsc3)C[C@@H]2C1=O` it was -7.34%; in that of `Cc1cc(C)n(CC2(CNC(=O)C(c3ccc(F)cc3)N(C)C)CC2)n1` (centres undefined), 1.569%; in that of `Cc1ccc(C(NC(=O)CC2CCN(C(C)C)CC2)C(=O)O)cc1` (centres undefined), -11.69%.
Turning to `CCC(NC(N)=O)c1ccccc1OCC(=O)N1CCCC1` (centres undefined), the “Percent Effect” value is listed as -5.34%.
`CC(C)c1nnc(N2C[C@@H](CN(C)CCO)[C@@H](CO)C2)s1`: the “Percent Effect” value came out at -2.617%.
In the case of `Cc1csc(CN(C)C(=O)Nc2cc(F)cc(N3CCCC3)c2)n1` it was 1.916%.
Take `Cc1ccc(C)c(CN(C)Cc2nnc3ccccn23)c1`: the “Percent Effect” value was -4.756%.
Under `O=C(C1=CCCC1)N1CCC[C@]2(C[C@@H](OCc3ccncc3)CO2)C1.O=C(O)C(F)(F)F` stands -18.3%; under `C[C@@H]1CN(C(=O)C2(Cn3cccn3)CC2)C[C@@]1(O)C1CCC1`, 109.7%.
As for `Cc1ccc(C)c(CC(=O)NC2CCS(=O)(=O)CC2)c1`, the “Percent Effect” value was -1.123%.
Turning to `Cc1nc2cc(OCc3nc(C(=O)NC(CO)CO)co3)ccc2s1`, the “Percent Effect” value is -12.2%.
Under `CC(=O)N1CCc2c(nc(N(C)C)nc2NC(C)Cc2cccs2)C1` (centres undefined) stands 16.87%; under `Cc1ccccc1C(=O)Nc1ccc([C@H]2OCC(=O)N(C)[C@@H]2CO)cc1`, -10.53%.
Under `CC(=O)N1CCCC1C(=O)NCCOc1c(C)cccc1C` (centres undefined) stands 70.88%.
Under `CC(O)CN1CCN(Cc2coc(-c3ccccc3)n2)CC1` (centres undefined) stands -18.93%.
Take `CC(C)(C)c1oc(C(N)=O)cc1CN1CCCCC1CN1CCOCC1` (centres undefined): the “Percent Effect” value is given as -21.84%.
For `CC(C)c1nc(C2CCCN(c3ncccn3)C2)no1` (centres undefined), the “Percent Effect” value is recorded as 10.51%.
Under `O=C(Cc1ccc2c(c1)OCO2)N1CCCN(c2nccs2)CC1` stands -6.237%.
For the compound `Cn1ccc2ccc(C(=O)N3CCN(C(=O)N4CCOCC4)CC3)cc21`, the “Percent Effect” value stood at 0.8109%.
In the case of `Cc1ccc2c(ccn2CCC(=O)NC[C@@H]2CCCN3CCCC[C@H]23)c1` it was -8.382%.
Under `C[C@@H]1CN(Cc2nnc(-c3cccnc3)o2)CC[C@]1(C)O` stands -2.885%; under `CN(C)CCOc1ccc(CNC(=O)c2cccc3[nH]ncc23)cc1`, -2.455%; under `O=C(NC(Cc1ccsc1)c1nccs1)C1CC1` (centres undefined), 111.3%.

For the origin of these results see ChEMBL document CHEMBL3988442, “University of Dundee, Small-Polar-MMV Screening Library” (2021).
